GSTO1 inh: blocks human GSTO1 in RBBP9 counter-screen; P78417; recombinant GSTO1, activity-based probe fluorescence polarization; inhibition, % at 5.96 µM; hit rate 1.1% among 300,000;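 active = inhibition above the campaign mean inhibition plus 3 SD, cut at about 35% in these data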;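 note: 0% = GSTO1-1 with DMSO and 100% = wells lacking GSTO1-1 enzyme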
Fam108B inh: blocks mouse Fam108B hydrolase in RBBP9 counter-screen; recombinant Fam108B, FP-Rh probe fluorescence polarization; inhibition, % at 9.51 µM; hit rate 0.33% among 300,000; AID 1947;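 active = inhibition above the screen mean inhibition plus 3 SD, computed separately per campaign, cut at about 18% in these data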;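 note: inhibitors lower polarization as less probe binds the enzyme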
PME-1 inh: PME-1 (human) inhibition. Q9Y570. recombinant PME-1, FP-Rh probe fluorescence polarization. inhibition, % at 5.9 µM. hit rate 0.53% among 320,000. AID 2130;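 active = inhibition above the campaign mean of all compounds plus 3 SD, cut at about 26% in these data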;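 note: competitive labeling of PME-1 active site by serine hydrolase directed probe; 0% = PME-1 with DMSO and 100% = wells lacking PME-1 enzyme; inhibitors block probe labeling so polarization falls and inhibition rises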
LYPLA2 inh: counter-screen for PME1 inhibitors: inhibitors of human LYPLA2 | hit rate 0.38% among 320,000 | recombinant LYPLA2, FP-Rh probe fluorescence polarization | O95372 | inhibition, % at 5.9 µM;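 active = inhibition above the screen-wide mean plus 3 SD, limit set per campaign, cut at about 26% in these data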;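 note: 0% = LYPLA2 with DMSO and 100% = wells lacking LYPLA2 enzyme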
Target sequence (O95372 whole entry, looked up): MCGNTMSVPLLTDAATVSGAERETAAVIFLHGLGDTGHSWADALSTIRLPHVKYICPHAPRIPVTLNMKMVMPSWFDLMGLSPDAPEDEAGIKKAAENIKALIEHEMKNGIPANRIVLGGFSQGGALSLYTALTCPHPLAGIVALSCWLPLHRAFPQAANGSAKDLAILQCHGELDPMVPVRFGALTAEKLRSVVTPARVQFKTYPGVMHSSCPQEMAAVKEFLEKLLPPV
LYPLA1 counter: LYPLA1 (human) inhibition in PME1 counter-screen; hit rate 0.16% among 320,000; inhibition, % at 5.9 µM; recombinant LYPLA1, FP-Rh probe fluorescence polarization;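 active = inhibition above the mean of all tested compounds plus 3 SD, set per campaign, cut at about 14% in these data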;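 note: inhibitors block serine hydrolase probe labeling of LYPLA1 so polarization falls; 0% = enzyme with DMSO and 100% = wells lacking LYPLA1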
Target sequence (O75608 whole entry, looked up): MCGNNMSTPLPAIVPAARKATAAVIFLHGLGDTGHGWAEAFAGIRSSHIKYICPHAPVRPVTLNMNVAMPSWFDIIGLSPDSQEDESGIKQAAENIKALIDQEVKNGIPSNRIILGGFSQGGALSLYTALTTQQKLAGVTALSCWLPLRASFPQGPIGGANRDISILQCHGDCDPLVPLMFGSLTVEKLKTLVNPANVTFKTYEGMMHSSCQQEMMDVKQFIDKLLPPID
PAD4 FP inh: inhibitors of human PAD4; recombinant PAD4, RCA probe fluorescence polarization; inhibition, % at 6.36 µM; Q9UM07; hit rate 0.41% among 330,000; AID 485272;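 active = percent inhibition above a cutoff equal to the mean of all tested compounds plus 3 SD, cut at about 15% in these data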;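 note: 0% = PAD4 with RCA probe and DMSO and 100% = probe without PAD4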
LYPLA2 conf: LYPLA2 (human) inhibition, confirmation counter-screen | recombinant LYPLA2, FP-Rh probe fluorescence polarization | hit rate 72% among 1,100 | inhibition, % at 5.9 µM | shares compounds with LYPLA2 inh | AID 2232;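 active = mean inhibition across replicates above the hit cutoff set in the primary screen, cut at about 26% in these data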;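 note: blocked labeling of the enzyme by serine hydrolase FP-Rh probe lowers polarization; 0% = enzyme with DMSO and 100% = wells lacking LYPLA2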
LYPLA2 gel ABPP: LYPLA2 (human) inhibition, late stage results. rhLYPLA2 in mouse brain proteome, gel ABPP FP-Rh. shares compounds with LYPLA2 inh. AID 652029. inhibition, % at 20 µM. hit rate 30% among 150;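 active = inhibition of LYPLA2 enzyme probe labeling above about 50%, limit read from the data; inactive = inhibition below that limit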;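 note: loss of FP-Rh probe labeling of the LYPLA2 gel band measured as band density; 0% = DMSO only control band and 100% = blank gel background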
The depositor's hits bear a star; / = no result shown. Most compounds without a hit are left out; they make up all but 1.8% or so of the library.

SMILES	GSTO1 inh	Fam108B inh	PME-1 inh	LYPLA2 inh	LYPLA1 counter	PAD4 FP inh	LYPLA2 conf	others
CCCCCn1c(SCC(=O)OCC)nc2cc(C(=O)NCc3ccco3)ccc2c1=O	4	1	0	34*	-8	-2	-4
CC(=O)N1c2ccc(S(=O)(=O)NCC3CCC(C(=O)NCc4ccc(C)cc4)CC3)cc2CC1C (stereo not given)	3	7	1	28*	-2	-7	28*
Cc1ccc(C(=O)Nc2ccc(N3CCN(C(=O)c4ccco4)CC3)cc2)c(Cl)c1	-6	-1	1	42*	9	-3	31*
CC(C)N1CCc2c(sc(NC(=O)c3ccc(C(=O)c4ccccc4)cc3)c2C(N)=O)C1	-107	3	-2	26*	-5	-2	31*
O=C(NCC1CCCO1)c1csc2c1CCCC2 (stereo not given)	0	1	-2	5	-4	-2	/
COc1ccc(S(=O)(=O)NCc2ccc(C(=O)N3CCN(Cc4ccccc4)CC3)cc2)cc1	2	1	5	68*	3	-4	59*	LYPLA2 gel ABPP=38
CC(C)c1ccccc1NC(=S)NCc1ccncc1	-3	-1	-9	-1	-1	-11	/
COc1ccc(/C=C2/SC(=O)N(CCC(=O)Nc3ccc(C)cc3)C2=O)cc1OC	1	-1	-1	-5	0	-5	/
Cc1ccc2c(c1)c(C)cc[n+]2Cc1ccccc1	4	0	-2	1	1	6	/
Cc1cc(/C=C2\SC(=O)N(CC(=O)Nc3ccccc3F)C2=O)c(C)n1C	5	-2	-8	42*	-7	0	26*
Cn1c(O)c(C2=c3ccccc3=NC2=O)[nH]c1=S	0	0	4	14	3	-5	/
COc1ccc(N2CCN(C(=O)Cn3cnc4c3c(=O)n(C)c(=O)n4C)CC2)cc1	0	-2	-4	-4	3	-4	/
CC(C)CC(=O)Nc1ccc(C(=O)Cn2nc(C(=O)O)c3ccccc3c2=O)cc1	11	-14	-10	44*	0	-3	39*
COc1ccc(N2CCN(C(=O)CCCN3C(=O)c4cccc5cccc(c45)C3=O)CC2)cc1	-8	1	3	73*	10	1	63*	LYPLA2 gel ABPP=32
O=C(/C=C/c1cccc(Cl)c1)NNC(=O)c1ccncc1	/	/	-5	-2	1	2	/
O=C(c1ccc(OC2CCN(CCc3ccccc3)CC2)cc1)N1CCCC(CCCO)C1 (stereo not given)	-1	2	0	65*	7	-2	51*	LYPLA2 gel ABPP=12
Cn1c2c(c(=O)n(C)c1=O)C(C(F)(F)F)(C(F)(F)F)N=C(c1ccc(Cl)cc1)N2	-12	1	9	56*	-1	-1	1
Nc1nonc1-n1nnc(C(=O)N/N=C/c2ccc(Br)cc2)c1CSC1=NCCS1	-9	-29	-46	-56	-30	10	/
O=[N+]([O-])c1ccc(OCCN2CCNCC2)cc1	2	2	5	29*	5	0	26*
Cc1cc(N2CCCCC2)nc(N2CCCCC2)n1	-2	1	3	4	-1	-2	/
O=[N+]([O-])c1cccc(-c2nc(-c3ccccc3)c(-c3cccs3)[nH]2)c1	-4	-2	2	1	2	-5	/
O=[N+]([O-])c1cccc(/C=N/N2CCN(Cc3ccccc3)CC2)c1	6	-4	4	10	1	-2	/
COc1cccc(/C=N/NC(=O)Cn2nc([N+](=O)[O-])cc2C)c1	-3	-2	0	3	2	-9	/
CCCCCCOc1ccc(OC(=O)c2ccncc2)cc1	7	-6	-6	47*	8	-2	56*
COc1cc(/C=N/NC(=O)/C(=C\c2ccc([N+](=O)[O-])cc2)NC(=O)c2ccccc2)cc(OC)c1O	18	3	5	39*	-2	-2	42*
SMILES	GSTO1 inh	Fam108B inh	PME-1 inh	LYPLA2 inh	LYPLA1 counter	PAD4 FP inh	LYPLA2 conf	others
COC(=O)CSc1nccc(C)n1	5	0	2	44*	4	2	1
Cn1c(SCC(=O)N2CCOCC2)nc2c(c1=O)SCC2	-11	1	5	-5	-8	-1	/
S=C(NNc1ccnc2cc(Cl)ccc12)Nc1ccc(Cl)cc1Cl	10	7	25	15	-4	-4	/
CCCC(=Nc1ccccc1)C1=C(O)C(C(=O)OC)C(C)(C)CC1=O (stereo not given)	1	0	2	-3	1	-2	/
CCCCn1c(N)c(N(CCOC)C(=O)CCC2CCCCC2)c(=O)[nH]c1=O	/	/	7	11	1	1	/
Cc1cc(C)n2nc(C(=O)OCC(=O)NNC(=O)c3ccccc3)nc2n1	/	/	-4	4	-3	1	/
Cc1cccc2nc3c(nc12)-c1ccccc1C3=O	2	-1	-1	2	1	-7	/
CC(=O)c1ccc(N2CCN(C(=O)c3noc4c3CSc3ccccc3-4)CC2)cc1	0	1	0	44*	6	-4	17
Cc1cc(NC(=O)CCSc2ccccc2)ccc1Br	-5	-7	-7	-5	-5	-6	/
COc1cc(/C=C(\C#N)C(=O)NCc2ccccc2)ccc1OCc1ccc(C(=O)O)cc1	-7	-1	6	41*	-2	3	29*
O=C(NCCNC(=O)c1ccccc1F)c1ccccn1	1	2	-4	-3	-1	-8	/
CCC1(C)Cc2c(sc3nnn(CC(=O)Nc4ccccc4)c(=O)c23)CO1 (stereo not given)	9	-7	-3	39*	-3	-2	38*
O=[N+]([O-])c1cccc(-n2cc3ccc([N+](=O)[O-])cc3n2)c1	/	/	0	-1	0	-3	/
CN(CC(=O)O/N=C(\N)c1ccc([N+](=O)[O-])cc1)S(=O)(=O)c1ccc2ccccc2c1	-2	1	-7	59*	1	-1	63*	LYPLA2 gel ABPP=20
O=C(Cc1ccc([N+](=O)[O-])cc1)N1CCN(c2ccc([N+](=O)[O-])cc2)CC1	0	1	8	69*	6	-4	69*	LYPLA2 gel ABPP=70*
COCCN(C(=O)CCC(=O)Nc1ccccn1)C(C(=O)NC1CCCC1)c1ccc(OC)cc1 (stereo not given)	-1	4	4	0	1	-4	/
C/C(C=NNC(=O)Cn1nnc(N)n1)=C\c1ccc(C(C)C)cc1	/	/	/	/	/	/	/	LYPLA2 gel ABPP=69*

Assay outcomes as filed in PubChem.
